Calls of active or inactive are those of the source.
Assays:
[1] = A549 cell viability effects, profiling panel, calcein-AM fluorescence, 48 h, basal (AID 1162); settings: higher = more signal
[2] = adipocyte viability effects, profiling panel, cell-based, 3T3-L1 adipocytes, calcein-AM fluorescence, 48 h, basal (AID 1163); settings: 3T3-L1 adipocytes viability, higher = more signal
[3] = HepG2 cell viability effects, profiling panel, calcein-AM fluorescence, 48 h, basal (AID 1164); settings: higher = more signal
[4] = MM1S cell viability effects, profiling panel, calcein-AM fluorescence, 48 h, basal (AID 1165); settings: higher = more signal;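 note: viability of MM1S multiple myeloma cells under basal unstimulated conditions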
[5] = basal RPMI8226 viability, no added stimulus, profiling panel, cell-based, calcein-AM fluorescence, 48 h, PK04 Diversity Set (AID 1166); settings: RPMI8226 myeloma viability, higher = more signal;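 note: cells grown under basal conditions without added stimulus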
[6] = basal HepG2 mitochondrial membrane potential changes, profiling panel, cell-based, JC-1 fluorescence, 24 h, 100 nL compound (AID 1167); settings: higher = more signal
[7] = basal 3T3-L1 adipocyte mitochondrial potential changes, profiling panel, cell-based, JC-1 fluorescence, 3T3-L1 adipocytes, 24 h, 100 nL compound (AID 1168); settings: JC-1 mitochondrial fluorescence, higher = more signal, called active from +8 up or from −8 down
[8] = basal RPMI8226 mitochondrial membrane potential changes, profiling panel, cell-based, JC-1 fluorescence, 24 h, 100 nL compound (AID 1169); settings: RPMI8226 myeloma, JC-1 mitochondrial potential fluorescence, higher = more signal
[9] = basal MM1S mitochondrial membrane potential changes, profiling panel, cell-based, JC-1 fluorescence, 24 h, 100 nL compound (AID 1170); settings: higher = more signal
[10] = A549 lung cancer cell viability effects, profiling panel, resazurin fluorescence, 24 h, PK04 Diversity Set (AID 1171); settings: higher = more signal, called active from +8 up or from −8 down
Note: test concentration not given here.

| Structure (SMILES) | z-score [1] | z-score [2] | z-score [3] | z-score [4] | z-score [5] | z-score [6] | z-score [7] | z-score [8] | z-score [9] | z-score [10] |
| --- | --- | --- | --- | --- | --- | --- | --- | --- | --- | --- |
| C=CC[C@@]1(C(=O)NCCN2CCOCC2)N=C(c2ccc(OCCCO)cc2)O[C@@H]1c1ccccc1 | -0.181 | 0.458 | -0.253 | 0.672 | 0.418 | 0.603 | -0.672 (inactive) | 0.574 | 0.4 | 1.28 (inactive) |
| CN1C(=O)C2C=CC(C(O)COCc3ccccc3)N(Nc3ccccc3)C2C1=O (stereo not given) | -0.115 | -1.24 | -0.465 | 0.225 | 0.192 | -1.05 | 0.0756 (inactive) | -0.0145 | -0.178 | 0.105 (inactive) |
| O=C1NC(=O)C2C1C=CC(C(O)c1ccc3c(c1)OCO3)N2Nc1ccc(Cl)cc1Cl (stereo not given) | -0.713 | -0.638 | -1.22 | -2.41 | -1.99 | -2.87 | -0.748 (inactive) | -0.103 | -0.339 | -0.233 (inactive) |
| COC(=O)[C@@]1(Cc2ccccc2)[C@H]2c3cc(C(=O)N(C)C)n(Cc4ccccn4)c3C[C@H]2CN1C(=O)c1ccccc1 | -1.43 | -0.125 | -0.468 | -1 | -1.71 | 0.428 | -0.698 (inactive) | 0.00235 | -0.135 | -0.712 (inactive) |
| CN(C)CCCCCCNC(=O)[C@@H]1C[C@@H]2C(=O)NCC(=O)N2[C@@H]1c1ccc(O)cc1 | -0.627 | 0.5 | -0.963 | -0.539 | 0.71 | -1.16 | -0.782 (inactive) | 0.3 | 0.216 | -0.898 (inactive) |
| CO[C@H]1O[C@H](CO)[C@@H](OC(=O)Nc2ccc(C(F)(F)F)cc2)[C@H](OC(=O)Nc2ccccc2)[C@H]1OC(=O)Nc1ccccc1 | -3.56 | 1.96 | -5.2 | -3.39 | -4.45 | -1.93 | 0.575 (inactive) | -1.27 | -1.45 | -6.31 (inactive) |
| CCCC=C(CCC)[C@@H](NS(=O)(=O)c1cccc2cccnc12)c1ccc(C(=O)OC)cc1 | -1.76 | -0.0806 | -1.38 | 0.131 | -0.0956 | -1.52 | -0.553 (inactive) | 0.907 | -1.13 | 0.174 (inactive) |
| O=C1O[C@H](c2ccccc2)[C@H](c2ccccc2)N2[C@H]1[C@@H](C(=O)NC[C@H](O)c1ccccc1)[C@]1(C(=O)Nc3ccccc31)[C@H]2c1ccccc1OCCO | -1.78 | 0.559 | -5.16 | -3.38 | -4.61 | -2.92 | 2.95 (inactive) | -1.15 | -2.19 | -3.12 (inactive) |
| COCCOC(=O)N1C(=O)[C@@]2(c3cc(C#CCCO)ccc31)[C@H](C(=O)NC[C@H](O)c1ccccc1)[C@H]1C(=O)O[C@H](c3ccccc3)[C@H](c3ccccc3)N1[C@@H]2c1ccccc1OCCO | 1.27 | 0.904 | 1.21 | -1.96 | -3.05 | -1.36 | 0.833 (inactive) | -0.844 | -0.424 | 0.715 (inactive) |
| CCCCCCCCCCC(O)C1C=CC2C(=O)NC(=O)C2N1Nc1ccccn1 (stereo not given) | -3.22 | -0.964 | -4.08 | -3.81 | -4.13 | -3.82 | -0.46 (inactive) | -0.944 | -0.657 | -1.5 (inactive) |
| COCCCNC(=O)[C@]1(Cc2ccccc2CN=[N+]=[N-])N=C(c2ccc(OCCCO)cc2)O[C@@H]1c1ccccc1CN=[N+]=[N-] | -0.386 | 0.0035 | -0.918 | -2.79 | -4.22 | 1.31 | -0.907 (inactive) | -1.18 | -1.73 | -0.241 (inactive) |
| COCCOC(=O)N1C(=O)[C@@]2(c3ccccc31)[C@H](c1ccc(OCCO)cc1)N1[C@H](c3ccccc3)[C@H](c3ccccc3)OC(=O)[C@H]1[C@@H]2C(=O)NC[C@H](O)c1ccccc1 | -0.332 | 0.754 | 0.349 | -0.991 | -2.39 | -0.32 | 0.988 (inactive) | 0.199 | -0.864 | -1.16 (inactive) |
| NC(=O)[C@H]1[C@@H]2C(=O)O[C@@H](c3ccccc3)[C@@H](c3ccccc3)N2[C@@H](c2ccc(O)cc2)[C@]12C(=O)Nc1ccc(C#CC3(O)CCCCCC3)cc12 | 0.205 | 1.54 | 0.961 | -1.13 | -4.08 | -1.39 | -0.575 (inactive) | -0.808 | -0.184 | 0.995 (inactive) |
| CC(C)C[C@@H]1NC(=O)[C@@H]2C[C@H](C(=O)NCc3ccc(F)cc3)[C@H](c3ccc(O)cc3)N2C1=O | 0.0054 | 0.305 | -1.03 | -0.199 | -0.214 | 1.07 | 0.0421 (inactive) | 0.182 | 0.593 | 0.149 (inactive) |
| CC(C)N1CC=CC23O[C@@H]4C=CCOC(=O)[C@@H]4[C@H]2C(=O)N(CCCCCCO)[C@@H]3C1=O (stereo not given in full) | 0.0698 | 0.105 | -0.684 | 1.17 | 0.255 | -0.202 | -0.109 (inactive) | 0.0854 | -0.249 | 0.64 (inactive) |
| C=CCOc1ccc([C@@H]2CC=C(C(=O)OCC)[C@H](c3cccc(Br)c3)N2S(=O)(=O)c2ccc(C)cc2)cc1 | 0.954 | 0.261 | -0.508 | 0.394 | -0.455 | 4.43 | 0.392 (inactive) | -0.957 | -0.0677 | -0.924 (inactive) |

| Structure (SMILES) | z-score [1] | z-score [2] | z-score [3] | z-score [4] | z-score [5] | z-score [6] | z-score [7] | z-score [8] | z-score [9] | z-score [10] |
| --- | --- | --- | --- | --- | --- | --- | --- | --- | --- | --- |
| C[C@H]1ON(c2ccccc2)[C@@H](c2ccccc2)[C@@H]1C(=O)N1C(=O)OC[C@@H]1c1ccccc1 | -0.279 | 0.261 | -0.941 | 0.608 | -0.144 | -1.24 | 0.46 (inactive) | 0.488 | -0.127 | 0.535 (inactive) |
| CCCN1C(=O)[C@@H]2Cc3c([nH]c4ccccc34)[C@@H](c3cccc(O)c3)N2C1=O | -0.362 | 0.407 | -1.81 | 0.342 | -0.178 | -1.45 | 0.137 (inactive) | -0.137 | -0.211 | 0.264 (inactive) |
| O=C1OCC=C[C@H]2OC34C=CCN(CCN5CCOCC5)C(=O)[C@H]3N(CCCCCO)C(=O)[C@@H]4[C@@H]12 (stereo not given in full) | 0.348 | 0.277 | -0.36 | 0.148 | 0.182 | -0.539 | 0.379 (inactive) | 0.205 | 0.802 | -0.536 (inactive) |
| CCOc1cc(C(O)C2C=CC3C(=O)NC(=O)C3N2Nc2ccccn2)ccc1O (stereo not given) | -0.773 | -1.5 | -0.506 | -0.369 | -0.328 | -1.87 | -0.892 (inactive) | -0.0441 | 0.157 | -0.923 (inactive) |
| COC(=O)c1c(CC[C@@H](CO)NC(=O)N[C@@H](C)Cn2cc(C3(O)CCCC3)nn2)oc(C(C)=O)c1C(=O)OC | 0.329 | 1.45 | -0.299 | -2.1 | -0.371 | -0.428 | 1.04 (inactive) | -0.357 | 0.932 | -0.514 (inactive) |
| COCCCNC(=O)[C@@H]1c2ccccc2C(=O)N(c2ccc(C)cn2)[C@H]1c1ccc(CO)cc1 | 0.212 | 1.23 | -0.357 | -1.04 | -0.57 | -0.569 | -0.916 (inactive) | 0.83 | 0.484 | -0.708 (inactive) |
| Cc1ccc(-c2cccc(=O)o2)cc1 | -0.104 | 0.796 | -0.117 | 0.0881 | -0.774 | -1.35 | -0.263 (inactive) | -0.177 | -0.299 | -0.0164 (inactive) |
| CN(C)C(=O)[C@@]1(Cc2ccccc2N=[N+]=[N-])N=C(c2ccc(OCCCO)cc2)O[C@H]1c1ccccc1N=[N+]=[N-] | -0.0639 | 1.45 | -1.38 | -3.16 | -4.47 | 1.45 | 0.918 (inactive) | -1.26 | -1.03 | -0.406 (inactive) |
| CC(C)CCC[C@@H](C)[C@H]1CC[C@@]2(C)C3=C(CC[C@]12C)[C@@]1(C)CC[C@H](OC(=O)C(C)(C)C)C(C)(C)C1CC3 (stereo not given in full) | 2.49 | 1.66 | 1.12 | 0.933 | -0.129 | 1.15 | 0.39 (inactive) | 0.363 | -1.44 | 0.221 (inactive) |
| CN(C)C(=O)[C@@]1(CCC(=O)OC(C)(C)C)COC(c2ccc(OCCCO)cc2)=N1 | 0.236 | -0.417 | 0.306 | 0.0475 | 0.0972 | -0.868 | 0.0942 (inactive) | 0.0733 | -1.14 | 0.594 (inactive) |
| CCCC[C@H]1OB(O)C[C@H]2C1=C(COc1ccccc1)Cn1c(=O)n(-c3ccccc3)c(=O)n12 | -0.428 | 0.75 | -0.561 | -0.206 | -1.28 | -2.12 | 0.16 (inactive) | 0.268 | -0.958 | -0.412 (inactive) |
| O=C(C=C(CC(O)c1cccc(Cl)c1)OCCF)OCCF (stereo not given) | 0.595 | 0.642 | 0.989 | 0.947 | -0.667 | 0.586 | 0.869 (inactive) | 0.0309 | -0.273 | 0.135 (inactive) |
| [N-]=[N+]=Nc1ccccc1[C@H]1OC(c2ccc(OCCCO)cc2)=N[C@@]1(Cc1ccccc1)C(=O)NCc1ccccc1 | -1.16 | 0.491 | -1.07 | -1.04 | -3.84 | 0.671 | -1.17 (inactive) | -1.16 | -2.17 | -1.56 (inactive) |
| CC(=O)NCCCC[C@@H]1NC(=O)[C@@H]2C[C@H](C(=O)NCCCC[N+](C)(C)C)[C@H](c3cccc(OCCO)c3)N2C1=O | -1.05 | -1.28 | -0.776 | -0.265 | -1.95 | -0.851 | -0.0939 (inactive) | 0.287 | 0.235 | -0.485 (inactive) |
| CCCNC(=O)[C@@]1(Sc2ccc(C)cc2)CC(=O)N(Cc2ccccc2)[C@@H]1c1ccc(CO)cc1I | -0.422 | -0.525 | 0.0653 | -2.18 | -2.52 | -0.901 | -0.686 (inactive) | -0.935 | -1.89 | 0.198 (inactive) |

— PubChem BioAssay
